Test systems include SR leukemia; RPMI-8226 leukemia; OVCAR-8 ovarian; OVCAR-5 ovarian; OVCAR-4 ovarian; SK-OV-3 ovarian; IGROV1 ovarian; HS 578T breast; NCI/ADR-RES ovarian; T-47D breast; BT-549 breast; MDA-MB-435 melanoma; SW-620 colon; MCF7 breast; HCT-116 colon; HCC-2998 colon; KM12 colon.
Common to all, as to assay: NCI-60 one-dose screen, 48 h (100 = growth as untreated, 0 = no growth, -100 = all killed)
Details in all cases: 10 µM unless noted

About 83,000 compounds went through this panel and 20% of them were active in at least one assay; those are over-represented in the sample as a whole.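 Plates (96-well) were seeded with cells, treated with compound at one concentration, and incubated for 48 hours before percent growth was determined.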 A number with no mark means an inactive call. Active and inactive are the calls of the source. Rule for the calls: active = growth percent below 10; inactive = the rest.

In the case of `CC1(C)CC[C@]2(C(=O)N3CCOCC3)CC[C@]3(C)C(=CC[C@@H]4[C@@]5(C)C/C(=C/c6ccco6)C(=O)C(C)(C)[C@@H]5CC[C@]43C)[C@@H]2C1`, the growth in the test on SR leukemia is 44.6%; in the test with RPMI-8226 leukemia it was 55.6%; in the test with OVCAR-8 ovarian, 91.3%; in the test on OVCAR-5 ovarian, 96.8%; in the test with OVCAR-4 ovarian, 60.9%; in the test with SK-OV-3 ovarian, 109%. Besides, the growth with IGROV1 ovarian is 86.7%; in the test on HS 578T breast, 83.5%; with NCI/ADR-RES ovarian, 96.6%; in the test with T-47D breast, 75.7%; with BT-549 breast, 97.4%; in the test with MDA-MB-435 melanoma, 88.7%. Moreover, the growth in the test on SW-620 colon is 74.1%; in the test on MCF7 breast, 64%; in the test with HCT-116 colon, 62.1%; in the test on HCC-2998 colon it was 103%; with KM12 colon it was 95.7%.

`Nc1ncc(-c2ccc(NS(=O)(=O)c3ccc(Cl)c(Cl)c3)cc2)[nH]1`: the growth in the test with SR leukemia is 76.6%; with RPMI-8226 leukemia, 59.1%; in the test with OVCAR-8 ovarian it was 92.9%; with OVCAR-5 ovarian it was 90.4%; in the test with OVCAR-4 ovarian, 93.9%; with SK-OV-3 ovarian, 94.5%. Also, the growth with IGROV1 ovarian was 88.8%; in the test on HS 578T breast, 79.5%; in the test with NCI/ADR-RES ovarian, 98.3%; with T-47D breast, 76.7%; in the test on BT-549 breast, 69.9%; with MDA-MB-435 melanoma it was 96.4%. Besides, the growth was 91.3% with SW-620 colon; 75% in the test on MCF7 breast; 99.3% with HCT-116 colon; 91.2% with HCC-2998 colon; 89.6% in the test on KM12 colon.

Turning to `Cc1ccc(NC(=O)N[C@@H](Cc2cc(F)cc(F)c2)C(=O)NC2C(=O)N3C[C@H](O)C[C@H]3C(=O)N3CCCC[C@H]3C(=O)N[C@@H](CO)C(=O)N3C[C@H](C)C[C@H]3C(=O)O[C@H]2C)c(F)c1` (stereo partly specified), the growth in the test on SR leukemia was 40.6%; with RPMI-8226 leukemia, 17.6%; in the test with OVCAR-8 ovarian, 44.1%; in the test with OVCAR-5 ovarian, 43.8%; in the test with OVCAR-4 ovarian, 29.8%; in the test with SK-OV-3 ovarian, 33.7%. The growth in the test with IGROV1 ovarian is 60.6%; in the test with HS 578T breast, 40.1%; in the test on NCI/ADR-RES ovarian, 107%; with T-47D breast, 32.5%; in the test with BT-549 breast it was 43.5%; in the test with MDA-MB-435 melanoma it was 23.1%. The growth in the test with SW-620 colon was 44.6%; with MCF7 breast, 18.1%; in the test with HCT-116 colon, 18.1%; with HCC-2998 colon it was 31.2%; with KM12 colon, 45.3%.

In the case of `C[C@@H]1C[C@H]2C(=O)O[C@@H](C)C(NC(=O)[C@H](Cc3cc(F)cc(F)c3)NC(=O)Nc3ccc(C4CC4)cc3F)C(=O)N3CCC[C@H]3C(=O)N3CCCC[C@H]3C(=O)N[C@@H](CO)C(=O)N2C1` (stereo partly specified), the growth was 28.1% in the test on SR leukemia; 14.9% in the test with RPMI-8226 leukemia; 20.9% in the test with OVCAR-8 ovarian; 29.9% with OVCAR-5 ovarian; 21.3% in the test with OVCAR-4 ovarian; 21% in the test on SK-OV-3 ovarian. In addition, the growth with IGROV1 ovarian is 42.2%; in the test with HS 578T breast, 32.7%; in the test with NCI/ADR-RES ovarian, 36.1%; with T-47D breast, 21.7%; with BT-549 breast, 27.6%; in the test on MDA-MB-435 melanoma it was 17.9%. Besides, the growth in the test with SW-620 colon was 35.8%; in the test on MCF7 breast it was 16.1%; in the test on HCT-116 colon, 10.6%; in the test with HCC-2998 colon it was 24%; in the test with KM12 colon it was 38%.

On to `Cc1ccc2c(c1)C(=O)/C(=C/c1cccc(F)c1)S2`, for which the growth was 101% in the test with SR leukemia; 84.6% in the test on RPMI-8226 leukemia; 103% with OVCAR-8 ovarian; 105% in the test with OVCAR-5 ovarian; 99.7% with OVCAR-4 ovarian; 99% in the test on SK-OV-3 ovarian. Also, the growth in the test with IGROV1 ovarian is 97.7%; in the test with HS 578T breast, 104%; in the test with NCI/ADR-RES ovarian, 109%; in the test with T-47D breast, 101%; with BT-549 breast, 134%; with MDA-MB-435 melanoma it was 98.1%. Moreover, the growth in the test with SW-620 colon is 105%; with MCF7 breast, 73.7%; in the test on HCT-116 colon it was 105%; in the test with HCC-2998 colon it was 113%; in the test on KM12 colon, 101%.

As for `C[C@@H]1C[C@H]2C(=O)O[C@@H](C)C(NC(=O)[C@H](Cc3cc(F)cc(F)c3)NC(=O)Nc3ccc(Cl)cc3F)C(=O)N3CCC[C@H]3C(=O)N3CCCC[C@H]3C(=O)N[C@@H](CO)C(=O)N2C1` (stereo partly specified), the growth with SR leukemia was 31.2%; in the test with RPMI-8226 leukemia it was 14.9%; in the test with OVCAR-8 ovarian it was 21.9%; in the test on OVCAR-5 ovarian it was 35.3%; in the test on OVCAR-4 ovarian it was 22.6%; with SK-OV-3 ovarian, 22.1%. For the same compound, the growth in the test with IGROV1 ovarian was 47.9%; with HS 578T breast, 33.4%; with NCI/ADR-RES ovarian, 47.5%; in the test on T-47D breast it was 34.4%; with BT-549 breast it was 35.3%; in the test on MDA-MB-435 melanoma it was 19.5%. The growth with SW-620 colon was 39.9%; in the test on MCF7 breast it was 16.1%; in the test with HCT-116 colon, 9.85% (active); with HCC-2998 colon, 26%; in the test with KM12 colon it was 42%.

As to `COc1cccc2c1CN(C(=O)c1ccc(O)c(C(=O)N3Cc4ccc(OCCC[P+](c5ccccc5)(c5ccccc5)c5ccccc5)cc4C3)c1)C2`, the growth is 35.3% in the test with SR leukemia; 26.2% in the test on RPMI-8226 leukemia; 79.5% in the test on OVCAR-8 ovarian; 123% in the test with OVCAR-5 ovarian; 84% with OVCAR-4 ovarian; 112% in the test on SK-OV-3 ovarian. Further, the growth in the test on IGROV1 ovarian was 43.9%; in the test on HS 578T breast, 49.5%; in the test with NCI/ADR-RES ovarian it was 103%; in the test on T-47D breast, 37.6%; in the test with BT-549 breast, 65.9%; in the test on MDA-MB-435 melanoma, 32%. Also, the growth was 70.5% in the test with SW-620 colon; 17.9% in the test on MCF7 breast; 80.8% in the test with HCT-116 colon; 47.9% with HCC-2998 colon; 44.4% with KM12 colon.

On to `COc1ccc(-n2c(SCc3nnc(NC(=O)c4ccc(Br)cc4)s3)nc3cc(OC)c(OC)cc3c2=O)cc1`, for which the growth was 101% in the test on SR leukemia; 104% in the test with RPMI-8226 leukemia; 94.9% in the test on OVCAR-8 ovarian; 95.5% with OVCAR-5 ovarian; 93.8% in the test on OVCAR-4 ovarian; 108% with SK-OV-3 ovarian. Besides, the growth with IGROV1 ovarian is 102%; in the test with HS 578T breast it was 99%; in the test on NCI/ADR-RES ovarian, 78.8%; with T-47D breast it was 112%; in the test with BT-549 breast, 137%; with MDA-MB-435 melanoma, 87.5%. The growth with SW-620 colon is 95.7%; with MCF7 breast, 85.6%; in the test on HCT-116 colon it was 96.2%; in the test with HCC-2998 colon it was 88.2%; with KM12 colon it was 90.6%.

(Values after PubChem BioAssay (NCI).)
